Screening results (PubChem)
In the library only some 32% were active in any assay of this set; here they are far more common.
CYP2C9 inh = blocks human cytochrome P450 2C9. P11712. CYP2C9 Supersomes, luciferin-H conversion, luminescence. inhibition, % at 5 µM. 96,000 tested, 20% active. AID 777;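 active = blocking of liver enzyme CYP2C9 beyond about 50% at 5 µM, limit read from the data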
Target sequence (P11712 whole entry, looked up): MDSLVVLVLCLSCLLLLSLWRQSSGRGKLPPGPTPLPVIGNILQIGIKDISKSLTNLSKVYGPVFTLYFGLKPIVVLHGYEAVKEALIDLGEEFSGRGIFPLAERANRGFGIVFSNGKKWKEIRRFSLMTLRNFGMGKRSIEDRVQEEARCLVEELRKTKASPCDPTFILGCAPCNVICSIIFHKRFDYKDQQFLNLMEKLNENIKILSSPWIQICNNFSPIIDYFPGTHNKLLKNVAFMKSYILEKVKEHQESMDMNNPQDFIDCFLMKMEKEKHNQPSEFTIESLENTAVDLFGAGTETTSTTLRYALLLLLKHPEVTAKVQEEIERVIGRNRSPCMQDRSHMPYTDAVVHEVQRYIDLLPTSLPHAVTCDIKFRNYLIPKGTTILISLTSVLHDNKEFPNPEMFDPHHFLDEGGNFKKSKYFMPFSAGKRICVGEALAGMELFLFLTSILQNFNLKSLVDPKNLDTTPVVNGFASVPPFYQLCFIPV
CYP2C19 activ = increases human CYP2C19 enzyme activity; recombinant CYP2C19, luciferin-H EGE luminescence; stronger effect = higher value; 0 = fully inhibited enzyme, 1 = untreated enzyme; 96,000 tested, under 10 active; activation factor at 5 µM; P33261;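 active = activation factor of at least 2 at 5 µM in the primary screen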;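 also: 0 = wells with 2.5 mM tranylcypromine and 1 = vehicle-only wells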
PostGolgi ctrl = yeast control strain growth, post-Golgi counter-screen. efflux-deficient yeast background strain, growth absorbance A615, 16 h. inhibition, % at 10 µM. AID 738. 98,000 tested, 5% active
PostGolgi yeast = growth inhibition of a yeast mutant, post-Golgi transport screen | post-Golgi transport phenotypic cell assay | inhibition, % at 10 µM | 98,000 tested, 0.9% active | AID 739;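 also: yeast cells grown in 1536-well plates; yeast grown about 18 h at 30C before absorbance read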
CYP2C19 inh = human CYP2C19 inhibition | P33261 | CYP2C19 Supersomes, luciferin-H EGE luminescence, 30 min | AID 778 | 96,000 tested, 21% active | inhibition, % at 5 µM;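 active = CYP2C19 inhibition above a set limit at 5 µM in the primary screen, cut at about 50% in these data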;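 also: plate controls were negative control wells for no effect and 2.5 mM tranylcypromine positive control for full effect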
CYP2C9 activ = activators of human CYP2C9. recombinant CYP2C9, luciferin-H conversion, luminescence; stronger effect = higher value; factor 1 = untreated enzyme, 0 = blocked. 96,000 tested, 1.4% active. activation factor at 5 µM. AID 1024;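 active = activation factor of 2 or more for CYP2C9 at a 5 µM dose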;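 also: 0 = sulfaphenazole-blocked wells and 1 = vehicle-only wells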
Active calls of the source: *. Rule as the data show it, unless noted: active = inhibition above about 30%; inactive = the rest.

SMILES	CYP2C9 inh	CYP2C19 activ	PostGolgi ctrl	PostGolgi yeast	CYP2C19 inh	CYP2C9 activ
O=C(NCc1ccc(F)cc1)c1cc2c(s1)CCCC2	53.4*	0.6	0.1	8.7	36.5	0.5
O=C(c1ccco1)N1CCN(C(=O)c2cc(-c3ccccn3)nc3ccccc23)CC1	3.5	1	0.6	6.6	0.9	1
Cn1c2ccccc2c2c(C(=O)N3CCN(c4ccccc4)CC3)cn(C3CCCC3)c(=O)c21	51.5*	0.6	22.0	4.6	39.8	0.5
CC(C)C(=O)NC(c1ccc([N+](=O)[O-])cc1)c1c(O)ccc2ccccc12 (stereo unspecified)	9.1	1	2.0	-2.1	4.1	0.9
Clc1ccc(OCCN2CCCCC2)c(Cl)c1	2.7	0.5	7.7	17.5	45.9	1
COc1ccc(-c2csc(NC(=O)C3CCCCN3S(=O)(=O)c3ccccc3)n2)cc1 (stereo unspecified)	88.3*	0.6	52.5*	5.6	38.9	0.1
CC(=O)NC(Cc1ccccc1F)C(=O)NC1CCN(C(=O)c2cnccn2)CC1 (stereo unspecified)	-1.1	1	-1.7	18.6	-0.4	1
O=C(CSc1nnnn1-c1ccc(Cl)cc1)N1CCc2ccccc2C1	37.0	0.3	38.5*	19.5	74.1*	0.6
Cc1ccc(C2c3c(-c4ccccc4O)n[nH]c3C(=O)N2Cc2ccncc2)cc1 (stereo unspecified)	33.7	0.6	-1.5	-6.2	40.8	0.7
c1ccc(Cn2nnnc2C(c2ccccn2)N2CCN(c3ccccc3)CC2)cc1 (stereo unspecified)	45.9	0.4	11.0	4.7	61.3*	0.5
Cc1ccccc1Oc1ncccc1C(=O)/C(C#N)=C/N(C)C	0.9	0.7	2.5	-1.4	34.9	1
N#CCSc1nnc(COc2ccc3ccccc3c2)o1	9.8	0.4	14.2	-10.3	56.8*	0.9
CCOC(=O)COc1ccc2c(c1)C(=O)CC(C)(C)O2	13.4	0.9	12.8	2.7	13.4	0.9
COC(=O)CNC(c1ccccc1)c1cc(C)ccc1NC(=O)CNC(=O)OCc1ccccc1 (stereo unspecified)	93.6*	0.2	21.0	1.2	82.3*	0.1
COc1ccc(-c2cc(C(F)(F)F)n3nc(C(=O)NCc4ccco4)c(Cl)c3n2)cc1	48.3	0.7	-3.1	-0.6	28.4	0.5
O=C(CSc1nnc(-c2cccnc2)n1-c1ccccc1)Nc1ccc2c(c1)OCO2	10.9	1.1	-5.9	2.2	-6.5	0.9
O=C(C1CC1c1ccccc1)N1CCN(c2cccc(Cl)c2)CC1 (stereo unspecified)	46.7	0.4	18.5	-2.2	59.5*	0.5
COC(=O)CNC(c1ccccc1)c1cc(Br)ccc1NC(=O)OCc1ccccc1 (stereo unspecified)	74.2*	0.6	9.4	-5.8	42.8	0.3
COc1cccc(C2NC(=O)NC(C)=C2C(=O)Nc2cccc(C)c2C)c1 (stereo unspecified)	1.8	0.9	2.9	-1.5	11.6	1
COc1ccc(C(=O)N2CCN(c3cccc(Cl)c3)CC2)c(OC)c1	69.1*	0.1	8.3	5.5	86.7*	0.3
CC1(C)CC(=O)C2=C(C1)OC1=C(C(=O)CC(C)(C)C1)C2c1ccc(O)cc1O	-146.9	0.8	-4.7	3.2	19.9	2.5*
Cc1cnc(NC(=O)c2c(O)c3cccc4c3n(c2=O)CCC4)s1	12.7	0.9	-10.9	8.9	13.9	0.9
CSc1ccc(CNc2ccc(C)cc2)cc1	13.4	0.1	-1.1	0.0	86.6*	0.9
O=C(CSc1c2c(nc3cc(Cl)ccc13)CCCC2)NCc1ccco1	88.5*	0	16.3	6.6	98.5*	0.1
CCOC(=O)C(NC(=O)CC)(Nc1cc(C)on1)C(F)(F)F (stereo unspecified)	10.7	0.7	13.7	-1.3	31.3	0.9
SMILES	CYP2C9 inh	CYP2C19 activ	PostGolgi ctrl	PostGolgi yeast	CYP2C19 inh	CYP2C9 activ
O=C(c1ccc(C(F)(F)F)cc1)c1c[nH]c(C(=O)NCCCn2ccnc2)c1	87.7*	0	6.8	-2.0	95.1*	0.1
CCOC(=O)c1ccc(N2C(=O)CC(N3CCC(Nc4ccc(F)cc4)CC3)C2=O)cc1 (stereo unspecified)	19.2	0.8	7.7	-4.3	22.2	0.8
O=C(/C=C/c1ccccc1)N1CCN(c2cccc(Cl)n2)CC1	45.5	0.7	13.5	-11.3	25.3	0.5
COCCn1c(SCC(=O)c2ccc3c(c2)OCCO3)nnc1-c1ccco1	42.0	0.4	2.1	-2.8	64.6*	0.6
COc1ccccc1N1CCN(Cc2ccco2)CC1	6.4	0.8	9.7	-6.3	21.2	0.9
Cc1cccc(N2CCN(C(=O)C(Cc3ccccc3)n3cccc3)CC2)c1C (stereo unspecified)	-14.2	0.7	13.9	-2.7	27.9	1.1
